Results reported in PubChem BioAssay AID2551 (National Center for Advancing Translational Sciences (NCATS), 2010).
“And” between values parts separate entries of the source, which are not always exact repeats. Equal values may be shown once. Screen size: about 310,000 compounds; about 17,000 (5.5%) were called active. Where a call stands in place of a potency, no number is given. Not shown: some 11% with an inconclusive outcome. The call rests on the fitted dose curve; in most records, active means well fitted inhibition curve with a large enough effect; inconclusive means small, poorly fitted or top-dose-only effect, or effect the other way; inactive means no such curve, though single readings can be large or run the other way. For the sample, actives were picked, then their nearest neighbours and some compounds at random. Where a structure was tested more than once in an assay, its records may differ in their call.
Further: nearly all actives have a fitted effect of over 60% in size.
Potency means the concentration at half of the fitted maximal effect.

The compounds below were run against Nuclear receptor ROR-gamma (Mus musculus) (UniProt P51450) (assay: qHTS for inhibitors of ROR gamma transcriptional activity). Settings: Drosophila S2 Gal4-RORgamma UAS-luciferase reporter, 20 h; series mostly up to 53.6 µM.
Sequence of Nuclear receptor ROR-gamma (Mus musculus) (P51450 whole entry, looked up, the tested form may be a part): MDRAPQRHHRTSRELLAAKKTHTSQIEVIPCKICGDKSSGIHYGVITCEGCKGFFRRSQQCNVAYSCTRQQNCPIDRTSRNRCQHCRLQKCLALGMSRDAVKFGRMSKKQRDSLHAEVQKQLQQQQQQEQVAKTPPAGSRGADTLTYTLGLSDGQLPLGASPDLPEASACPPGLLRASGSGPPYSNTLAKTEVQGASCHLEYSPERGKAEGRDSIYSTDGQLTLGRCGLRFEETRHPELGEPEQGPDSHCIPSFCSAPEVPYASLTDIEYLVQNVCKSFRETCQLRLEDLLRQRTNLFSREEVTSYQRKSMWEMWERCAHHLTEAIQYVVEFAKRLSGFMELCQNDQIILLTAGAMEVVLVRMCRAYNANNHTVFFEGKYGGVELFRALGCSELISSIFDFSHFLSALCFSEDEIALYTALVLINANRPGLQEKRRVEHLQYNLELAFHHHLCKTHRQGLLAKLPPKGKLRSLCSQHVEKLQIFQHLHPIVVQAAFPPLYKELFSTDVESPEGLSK
In short: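 Schneider cells (Drosophila), stable Gal4 DBD–ROR gamma + UAS-luc; 1 hr cmpd preincubation; Cu2+ induction 700 uM final; 20 hr ambient; luminescence.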
`COc1ccc(C(=O)CSc2nnc(-c3ccco3)o2)cc1` was tested, and the Potency was “inactive”. In the case of `CN(CC(=O)Nc1ccccc1F)CC(=O)Nc1ccccc1Br`, the Potency is reported as “inactive”. For `Cc1cc(NC(=O)CCC(=O)N(CC(=O)NC2CCCC2)c2ccc(F)cc2)no1`, the Potency was “inactive”. `Cc1ccc(OCc2cc(C(=O)N(C)CCc3ccccc3)no2)cc1C` was tested, and the Potency was “inactive”. For `Cc1cccc(NC(=S)Nc2ccc3cn[nH]c3c2)c1`, the Potency was “inactive”. In the case of `CCOc1cc(/C=N/n2cnnc2)c(Br)cc1O`, the Potency is reported as 7.08 µM (active). In the case of `O=C(NC(=S)Nc1ccc(Cl)c(C(=O)O)c1)c1cncc(Br)c1`, the Potency is reported as “inactive”. With `O=C(NCCCn1ccnc1)c1ccccc1F` the Potency was “inactive”. In the case of `COc1ccccc1NC(=O)CCSc1nnc(-c2ccc(O)cc2)o1`, the Potency is reported as 14.1 µM (active). In the case of `COc1cccc(CNC(=O)C2CCCN(c3ncnc4c3nc3n4CCCCC3)C2)c1` (stereo not given), the Potency is reported as “inactive”. `CC(C)n1c(=O)[nH]c2cc(C(=O)Nc3ccccc3)ccc21` was tested, and the Potency was 7.94 µM (active). For `CC(=O)Nc1cccc(Nc2nc(-c3cccs3)nc3ccccc23)c1`, the Potency was “inactive”. `CC(=O)C1(C)N(O)C(C)(C)C(c2cccs2)=[N+]1[O-]` (stereo not given) was tested, and the Potency was 4.47 µM (active). `O=C(Nc1ccc(S(=O)(=O)N2CCOCC2)cc1)c1ccc2ncsc2c1` was tested, and the Potency was “inactive”. `CC(C)CC(=O)Nc1nnc(S(=O)(=O)N(C)c2ccc(Cl)cc2)s1` was tested, and the Potency was “inactive”. In the case of `CCc1ccc(-c2cc(C)no2)cc1S(=O)(=O)NCCc1ccc(S(N)(=O)=O)cc1`, the Potency is reported as “inactive”. `CCSc1nc2sc3c(c2c(=O)n1-c1ccc(C)cc1)CCN(C)C3` was tested, and the Potency was “inactive”. For `CCC(C)NC(=O)CCCc1ccccc1` (stereo not given), the Potency was “inactive”. `O=c1[nH]c(NCCO)nnc1Cc1ccc(Cl)cc1` was tested, and the Potency was “inactive”. `COc1cccc(NC(=O)CCc2nnc3ccc(N4CCC(C)CC4)nn23)c1` was tested, and the Potency was “inactive”. With `COc1cc(SC)ccc1C(=O)N(Cc1ccccc1)c1ccccc1` the Potency was “inactive”. `CN(C)c1ccc(/C=C/C(=O)c2ccc(C(C)(C)C)cc2)cc1[N+](=O)[O-]` was tested, and the Potency was “inactive”. In the case of `CN(C(=O)c1cccc(OC2CCN(S(=O)(=O)N(C)C)CC2)c1)C1CCOC1` (stereo not given), the Potency is reported as “inactive”. With `CCNS(=O)(=O)c1ccc(CCC(=O)N2CCN(c3ccc(OC)cc3)CC2)cc1` the Potency was “inactive”. With `O=C(N/N=C/c1sc(N2CCCCC2)nc1-c1cccs1)c1cccnc1` the Potency was 7.94 µM (active). In the case of `CSCCC(NS(=O)(=O)c1ccc(C)cc1)C(=O)NCCc1c[nH]c2ccccc12` (stereo not given), the Potency is reported as “inactive”. In the case of `CN(C(=O)C1CCN(c2ncnc3c2nc2n3CCCCC2)CC1)C1CCCCC1`, the Potency is reported as “inactive”. In the case of `CC(=O)Nc1ccc(NC(=S)NC(=O)/C=C/c2ccccc2)cc1`, the Potency is reported as “inactive”. For `CCOc1cc(/C=C2\C(=N)N3N=C(C)SC3=NC2=O)ccc1OCCOc1ccccc1`, the activity change, negative = inhibition was 26.8% [at 1.91 µM] (inactive). `CC(C)[C@H](NC(=O)N1c2ccccc2NC(=O)[C@@H]1C(C)C)C(=O)N[C@H](C(=O)O)c1ccccc1` was tested, and the Potency was “inactive”. `S=c1[nH]cc(-c2ccc(Cl)cc2)n1-c1ccccc1` was tested, and the Potency was “inactive”. In the case of `FC(F)(F)c1ccc(-n2cn[nH]c2=S)cc1`, the Potency is reported as 10 µM (active). For `Cc1ccccc1NC(=O)c1ccccc1NS(=O)(=O)c1cccc2cccnc12`, the Potency was “inactive”. In the case of `CCCCCNC(=O)Cc1ccc(OC)cc1`, the Potency is reported as “inactive”. With `COc1cccc(C(=O)Nc2nnc(S(=O)(=O)N(C)c3ccccc3)s2)c1` the Potency was “inactive”. For `COc1ccc(OC)c(NC(=O)c2ccc3c(c2)C(=O)N(c2ccc(OC(C)=O)cc2)C3=O)c1`, the Potency was “inactive”. With `Cc1ccc(CC2S/C(=C(/C#N)C(=O)N3CCOCC3)N(c3ccccc3)C2=O)cc1` (stereo not given) the Potency was “inactive”. For `Cn1c(-c2ccc(F)cc2)cnc1SCC(=O)NNC(=O)Cc1ccccc1`, the Potency was “inactive”. For `COc1ccc(C(=O)N[C@H](C(=O)NCc2ccccc2)C(C)C)cc1`, the Potency was “inactive”. With `Cc1nnc(NC(=O)CSc2nccn2-c2cccc(C)c2C)s1` the Potency was 10 µM (active). In the case of `COc1ccc(C(=O)NC2CC(C)(C)Cc3c2cnn3-c2ccccc2)c(OC)c1` (stereo not given), the Potency is reported as “inactive”. In the case of `Cc1ccccc1N/N=C/c1ccc(N2CCOCC2)cc1`, the Potency is reported as “inactive”. In the case of `COc1ccc(C(=O)NC2CC2)cc1OC1CCN(Cc2cnn(C)c2)CC1`, the Potency is reported as “inactive”. With `O=C(NCCCN1CCOCC1)c1cc(-c2ccc(Cl)cc2)on1` the Potency was 11.2 µM (active). For `CC(O)CNCCOc1cccc(Oc2ccccc2)c1` (stereo not given), the Potency was “inactive”. For `CC1(C)Cc2nc3sc4c(SCC(=O)NC(c5ccccc5)c5ccccc5)ncnc4c3cc2CO1`, the Potency was “inactive”. For `COc1ccc(C)cc1NC(=O)CN(C)S(=O)(=O)c1ccc2c(c1)n(C)c(=O)c(=O)n2C`, the Potency was “inactive”. For `Nc1nnn(CC(=O)N/N=C/c2ccc(O)cc2)n1`, the Potency was “inactive”. With `O=C(CCNC(=O)C1CCN(S(=O)(=O)c2ccccc2)CC1)NC1CC1` the Potency was “inactive”. For `Cc1cc2ccccc2n1CCC(=O)O`, the Potency was “inactive”. For `Cn1c(=O)c2ccccc2n(CC(=O)Nc2ccc3c(c2)OCCO3)c1=O`, the Potency was “inactive”. For `Cc1ccc(NC2=C(Cl)C(=O)OC2OC(=O)c2ccccc2C)cc1` (stereo not given), the Potency was “inactive”. For `c1ccc2c(c1)CCc1snnc1-2`, the Potency was “inactive”. `CCN(C(=O)Cc1c(C(=O)O)n(CC)c2ccccc12)c1ccccc1C` was tested, and the Potency was “inactive”. For `CCn1c(=S)sc2c(=O)n(CC(=O)Nc3cccc(Br)c3)c(C)nc21`, the Potency was “inactive”. In the case of `O=C(CCc1nnc2ccc(NCc3ccccc3Cl)nn12)NCC1CCN(C2CCCC2)C1` (stereo not given), the Potency is reported as “inactive”. For `CC(C)(C)Nc1c(N)c(=O)oc2ccccc12`, the Potency was “inactive”. With `O=C(N/N=C/c1cccc(OC(=O)c2ccc([N+](=O)[O-])cc2)c1)c1cccnc1` the Potency was “inactive”. With `COC(=O)c1ccc(NC(=O)c2cc3c(CO)cnc(C)c3oc2=Nc2cccc(C(N)=O)c2)cc1` the Potency was “inactive”. `O=C(Cc1cc(=O)[nH][nH]1)N/N=C/c1ccccc1[N+](=O)[O-]` was tested, and the Potency was “inactive”. For `Nc1c(Cl)cc(-c2csc(N3CCCC3c3nc4cc(Cl)c(Cl)cc4n3CCOCCO)n2)cc1Cl` (stereo not given), the Potency was 14.1 µM (active). For `COc1ccc(CC(=O)Nc2ccc(C(=O)NC(C)(C)C)cc2)cc1`, the Potency was “inactive”. With `O=C1C2CCCN2C(=O)N1CCCCN1CCN(c2cccc(C(F)(F)F)c2)CC1` (stereo not given) the Potency was “inactive”. For `CC(C)CCSc1ncnc2c1oc1nc3c(cc12)COC(C)(C)C3`, the Potency was “inactive”. `COC(=O)Nc1nc2ccc(Sc3ccccc3)cc2[nH]1` was tested, and the Potency was “inactive and 6.31 µM (active)”. With `Cc1ccc(C(=O)N/C(=C\c2cn(C)c3ccccc23)C(=O)N2CCN(C)CC2)cc1` the Potency was “inactive”. For `COc1ccc(-c2nnc(NC(=O)CS(=O)(=O)c3ccc(Cl)cc3)o2)c(OC)c1`, the Potency was 17.8 µM (active). For `c1ccc(-c2cn3c(n2)CCc2ccc4cccnc4c2-3)cc1`, the Potency was 3.55 µM (active). For `O=C(NNC(=O)C(O)c1ccccc1)NC1CCCCC1` (stereo not given), the Potency was “inactive”. `O=C(Nc1ccc(S(=O)(=O)Nc2ccccn2)cc1)c1ccccc1` was tested, and the Potency was “inactive”. With `COc1ccc(CN(C)C(=O)c2cc(-c3ccc(C)cc3C)nc3ccccc23)c(OC)c1OC` the Potency was “inactive”. `Cc1nnc(NC(=O)/C=C/c2ccco2)s1` was tested, and the Potency was “inactive”. In the case of `CN(c1ccccc1)S(=O)(=O)c1cc(C(=O)Nc2nc3ccccc3[nH]2)ccc1Cl`, the Potency is reported as 2.82 µM (active). In the case of `CN(C)c1ccc(/C=C2\NC(=S)N(Cc3ccccc3)C2=O)cc1`, the Potency is reported as 5.01 µM (active). In the case of `Cc1cc2nc(C(F)(F)F)cc(-c3cccs3)n2n1`, the Potency is reported as “inactive”. In the case of `COc1ccccc1N1CCN(/N=C/c2ccc(O)cc2O)CC1`, the activity change, negative = inhibition is reported as -15.8% [at 1.91 µM] (inactive). In the case of `FC(F)(F)Oc1ccc(NC(=S)NCc2ccccc2)cc1`, the Potency is reported as 7.08 µM (active). With `CCOC(=O)Cn1c(O)c(N=NC(=O)CNC(=O)Cc2ccccc2)c2ccccc21` the Potency was “inactive”. For `Cc1onc(-c2c(Cl)cccc2Cl)c1C(=O)NNC(=O)c1c(-c2c(Cl)cccc2Cl)noc1C`, the Potency was “inactive”. For `CCN(CC)CCn1c(/N=C/c2cc(Br)ccc2O)nc2ccccc21`, the Potency was 3.98 µM (active). For `O=C(/C=C/c1ccccc1[N+](=O)[O-])OC1CCCCC1=O` (stereo not given), the Potency was “inactive”. For `Cc1cc(N=Nc2ccc3ccccc3c2)ccc1O`, the Potency was 11.2 µM (active). For `COc1ccc(N2C(=O)CN=C2Nc2cccc(C)c2C)cc1OC`, the Potency was “inactive”. With `Cc1ccc(C)c(S(=O)(=O)N2CCCOC2CNC(=O)C(=O)NC2CCCCC2)c1` (stereo not given) the Potency was “inactive”. With `O=C(c1cn(-c2ccccc2)nc1-c1cc2ccccc2oc1=O)N1CCOCC1` the Potency was “inactive”. `COc1ccc2nc(Nc3nc4ccc(NC(C)=O)cc4s3)sc2c1` was tested, and the Potency was 2.82 µM (active). In the case of `COc1ccc(CNC(=O)CN(c2ccc(OC)c(Cl)c2)S(=O)(=O)c2ccc(C)cc2)cc1`, the Potency is reported as “inactive”. For `O=C(CSc1ccccc1)Nc1nnc(/C=C/c2ccccc2)s1`, the Potency was 20 µM (active). With `Fc1cc(Br)ccc1NC(=S)Nc1cccnc1` the Potency was “inactive”. For `CN(C)C(=O)Cn1c(=O)n(S(=O)(=O)c2ccccc2)c2ccccc21`, the Potency was “inactive”. In the case of `O=C(Cc1ccccc1)Nc1ccc(NC(=O)c2cccnc2)cc1`, the Potency is reported as “inactive”. In the case of `CCCOc1ccc(CNC(=O)C2CCN(c3nn4c(=O)cc(C)nc4s3)CC2)cc1`, the Potency is reported as “inactive”. In the case of `O=C(CSc1nc2ccccc2o1)N/N=C/c1ccccc1C(=O)O`, the Potency is reported as “inactive”. In the case of `O=C(O)CC/C(=C\c1cc2c(cc1Br)OCO2)c1nc2ccccc2s1`, the Potency is reported as “inactive”. In the case of `Cc1ccc(NC(=O)CCN2C(=O)c3ccccc3C2=O)cc1C`, the Potency is reported as “inactive”. With `COc1cc(NC(=O)C2=C(C)OCCS2)c(Cl)cc1C(=O)NCCN1CCN(C)CC1` the Potency was “inactive”. With `COc1ccc(CN(C)C(=O)Cc2c[nH]c3ccccc23)c(OC)c1OC` the Potency was “inactive”. With `CCOC(=O)c1c(-c2ccc(-c3ccccc3)cc2)csc1NC(=O)CCC(=O)O` the Potency was “inactive”. In the case of `NCCCCCC(=O)N/N=C/c1ccc2nccnc2c1`, the Potency is reported as “inactive”. For `Cc1ccc(-n2[nH]c(C)c(/C=N/N3C(=O)c4cccc5cccc(c45)C3=O)c2=O)cc1`, the Potency was 6.31 µM (active). With `CSc1ccccc1NC(=O)c1cc(Cl)sc1Cl` the Potency was “inactive”. For `CCCn1c(C2CCCN2c2nc(-c3ccc(OC)cc3)cs2)nc2ccccc21` (stereo not given), the Potency was 2 µM (active). In the case of `COCc1ccc(CN2CCC(Oc3ccc(C(=O)NCc4ccccn4)cc3)CC2)o1`, the Potency is reported as “inactive”. `CCOC(=O)c1cnc(Nc2nc3ccccc3o2)nc1CSC(=S)N1CCCCC1` was tested, and the Potency was 0.447 µM (active). With `CCc1ccc(OCC(O)CN2CCN(CCO)CC2)cc1` (stereo not given) the Potency was “inactive”.
